Consider 23 compounds from PubChem BioAssay (NCATS).

Test [1] is described as follows: Drug repurposing screens with cells derived from glioblastoma tumor samples (AID 1345199). For activity, negative = cell killing: % is set by controls: 0 for no effect and ±100 for the full control effect. Note: nearly all actives have a fitted effect of over 40% in size. Note: potency is the fitted concentration of half-maximal effect. As to conditions: GBM patient neurospheres viability, ATP luminescence, 48 h. A digest of the protocol:
(§1)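 Primary testing used CD133+ neurospheres from four GBM patients, seven concentrations, 48 h exposure and ATP-based viability; confirmation added three slower-growing patient lines.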

A short description of test [2]: qHTS assay for small molecule activators of the human pregnane X receptor (PXR) signaling pathway (AID 720659; call rule not given here; note: 0% is about no effect). As to conditions: DPX-2 HepG2 CYP3A4-luciferase, 24 h; series mostly up to 92.3 µM. For orientation: qHTS replaces the single test concentration by a dilution series.
In test [3] the test system is astro (control astrocytes). Nature of the test: Drug repurposing screens with cells derived from glioblastoma tumor samples (AID 1345199). For activity, negative = cell killing: % is set by controls: 0 for no effect and ±100 for the full control effect. Note: nearly all actives have a fitted effect of over 40% in size. Note: potency is the fitted concentration of half-maximal effect. Particulars: viability, ATP luminescence, 48 h; series mostly up to 45.9 µM. The procedure, abridged: as §1
Test [4] concerns the target Nuclear receptor subfamily 1 group I member 2 (Rattus norvegicus) (UniProt Q9R1A7). The experiment in a line: qHTS assay for small molecule activators of the rat pregnane X receptor (rPXR) signaling pathway (AID 651751; call rule not given here; note: 0% is about no effect). Particulars: rPXR reporter cells, luciferase (One-Glo), 24 h.
[5] abbreviates: at 45.9 µM (top of the series), tumour line B.
The mark [6] stands for this setting: at 45.9 µM (top of the series), tumour line D.
Where [7] appears, read: at 46.1 µM (top of the series), tumour line C.

Values joined by “and” are separate entries in the source; they are usually repeats but may differ in a detail not shown here. Equal entries are not always repeated. Values without a mark were called inactive. Results filed as inconclusive are left out. Active and inactive are the calls of the source. Unless noted, calls come from the whole dose curve; as a rule, active = well fitted inhibition curve with a large enough effect; inconclusive = small, poorly fitted or top-dose-only effect; inactive = flat fitted curve, though single readings scatter.

Chain of Nuclear receptor subfamily 1 group I member 2 (Rattus norvegicus) (Q9R1A7 whole entry, looked up): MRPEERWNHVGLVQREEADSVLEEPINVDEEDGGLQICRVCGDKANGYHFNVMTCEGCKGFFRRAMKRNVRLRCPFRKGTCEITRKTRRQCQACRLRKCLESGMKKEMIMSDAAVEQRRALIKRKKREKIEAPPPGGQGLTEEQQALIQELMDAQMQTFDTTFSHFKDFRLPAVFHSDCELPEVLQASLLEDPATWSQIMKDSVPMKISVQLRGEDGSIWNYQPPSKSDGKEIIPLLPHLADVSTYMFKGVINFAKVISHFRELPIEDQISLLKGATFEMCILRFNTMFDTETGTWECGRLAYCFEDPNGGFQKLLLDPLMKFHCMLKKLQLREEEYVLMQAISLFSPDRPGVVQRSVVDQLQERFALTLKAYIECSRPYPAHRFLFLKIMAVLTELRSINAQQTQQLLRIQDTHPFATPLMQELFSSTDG

With `O=[N+]([O-])c1ccc(F)c([N+](=O)[O-])c1`, the activity, negative = cell killing in test [1] (setting [5]) was -29.6%. Also, the Potency is 20 µM (active) in test [1] (tumour line A) and 14.6 µM (active) in test [1] (tumour line C). In addition, the outcome in test [2] was inactive.
On to `CNC1(c2ccccc2Cl)CCCCC1=O` (stereo unspecified), for which the activity, negative = cell killing in test [1] (setting [5]) was -12.1% and -12.4%; in test [1] (setting [6]), -13.4% and -12.7%; in test [1] (setting [7]), -5.45%. Further, the Potency result in test [3] was “inactive”.
For the compound `C[C@]12CC[C@H]3[C@@H](CC[C@@]45O[C@@H]4C(O)=C(C#N)C[C@]35C)[C@@H]1CC[C@@H]2O`, the results for the activity, negative = cell killing in test [1] (setting [5]), in test [1] (setting [6]) and in test [1] (setting [7]) were 0.146%, -21.9% and -5.72%, respectively. Moreover, the Potency result in test [3] was “inactive”.
As to `CCOP(=O)(OCC)O/C(=C/Cl)c1ccc(Cl)cc1Cl`, the activity, negative = cell killing in test [1] (setting [5]) is -17.8%; in test [1] (setting [6]) it was -23.4%. Besides, the Potency in test [1] (tumour line A) is 12.6 µM (active). In test [3], the Potency entry was “inactive”.
On to `CC(=O)OC1CN2CCC1CC2` (stereo unspecified), for which the figures for the activity, negative = cell killing in test [1] (setting [5]), in test [1] (setting [6]) and in test [1] (setting [7]) were -1.18%, 12% and -1.09%, respectively. Besides, the Potency entry in test [3] is “inactive”.
Take `CCN1C[C@]2(COC)[C@H](O)C[C@H](OC)[C@@]34[C@@H]5C[C@@]6(O)[C@H](OC(=O)c7ccccc7)[C@@H]5[C@@](OC(C)=O)([C@@H]([C@H](OC)[C@H]23)[C@@H]14)[C@@H](O)[C@@H]6OC`: the activity, negative = cell killing is -6.48% in test [1] (setting [5]), -4.25% in test [1] (setting [6]) and 8.16% in test [1] (setting [7]). For the same compound, the Potency entry in test [3] is “inactive”.
Turning to `C[C@]12CC[C@H]3[C@@H](CCC4=C(O)C(=O)CC[C@@H]43)[C@@H]1CC[C@@H]2OC(=O)CCC1CCCC1`, the activity, negative = cell killing was -11.4% in test [1] (setting [5]), -14.1% in test [1] (setting [6]) and -19.8% in test [1] (setting [7]). Moreover, the Potency result in test [3] was “inactive”.
Turning to `N#CC1(N2CCCCC2)CCCCC1`, the activity, negative = cell killing was -11.3% in test [1] (setting [5]), -14.5% in test [1] (setting [6]) and -18% in test [1] (setting [7]). Further, the Potency entry in test [3] is “inactive”.
In the case of `[O]=[Cr](=[O])([OH])[O][Cr](=[O])(=[O])[OH]`, the activity, negative = cell killing in test [1] (setting [6]) is -3.21%; in test [1] (setting [7]), -22.8% and -5.59%. Also, the Potency result in test [3] is “inactive”.
`O=C1CCO1`: the values for the activity, negative = cell killing in test [1] (setting [5]), in test [1] (setting [6]) and in test [1] (setting [7]) were -1.82%, 6.37% and -10.3%, respectively. Further, in test [3], the Potency entry is “inactive”. For the same compound, the max response in test [4] was -3.35%. The result in test [2] was inactive.
For `Clc1ccc(C2(Cn3cncn3)OCCO2)c(Cl)c1`, the activity, negative = cell killing in test [1] (setting [5]) is -15.5%; in test [1] (setting [6]) it was 0.916%; in test [1] (setting [7]) it was -23.5%. Also, the Potency entry in test [3] was “inactive”.
As for `CN1[C@@H]2CC[C@H]1CC(OC1c3ccccc3CCc3ccccc31)C2` (stereo partly specified), the activity, negative = cell killing in test [1] (at 21.2 µM (top of the series), tumour line B) was -28.8%. The Potency in test [1] (tumour line A) is 5.62 µM (active). Also, the Potency result in test [3] is “inactive”.
Regarding `CCCCCCCCOC(=O)c1ccccc1C(=O)OCCCCCCCC`, the results for the activity, negative = cell killing in test [1] (setting [5]), in test [1] (setting [6]) and in test [1] (setting [7]) were -18%, 6.99% and -8.6%, respectively. In addition, the Potency result in test [3] is “inactive”. Further, in test [4], the max response is -1.02% and 3.16%. In test [2], the call was inactive.
Regarding `c1ccc(C2(N3CCCC3)CCCCC2)cc1`, in test [1] (setting [7]), the activity, negative = cell killing is -27.4%. In addition, the Potency in test [1] (tumour line A) was 11.2 µM (active). Besides, the Potency result in test [3] was “inactive”.
For the compound `S=C=S`, the results for the activity, negative = cell killing in test [1] (setting [5]), in test [1] (setting [6]) and in test [1] (setting [7]) were -6.17%, -16.5% and -10.7%, respectively. Moreover, the Potency result in test [3] was “inactive”. Also, in test [4], the max response is -0.686%. Further, the result in test [2] was inactive.
As for `CN(C)CCCCCCN(C)C` (tested in a mixture with another compound), the values for the activity, negative = cell killing in test [1] (setting [5]), in test [1] (setting [6]) and in test [1] (setting [7]) were -12.5%, -12.1% and -16.2%, respectively. The Potency result in test [3] is “inactive”.
Consider `C=CCN=C=S`, for which the activity, negative = cell killing was -6.51% in test [1] (setting [5]), -10.4% in test [1] (setting [6]) and 6.26% in test [1] (setting [7]). For the same compound, the Potency result in test [3] is “inactive”. Further, the max response in test [4] was 3.71%. Moreover, the result in test [2] was inactive.
Consider `OC[C@@H](O)[C@H]1O[C@@H]2O[C@H](C(Cl)(Cl)Cl)O[C@@H]2[C@H]1O`, for which the activity, negative = cell killing is -1.98% in test [1] (setting [5]), -2.86% in test [1] (setting [6]) and -11.5% in test [1] (setting [7]). The Potency entry in test [3] is “inactive”.
In the case of `ClC1=C(Cl)[C@]2(Cl)[C@@H]3[C@H]4C[C@H]([C@@H]5O[C@H]45)[C@@H]3[C@@]1(Cl)C2(Cl)Cl`, the activity, negative = cell killing in test [1] (setting [5]) is -22%. Besides, the Potency in test [1] (tumour line A) was 11.2 µM (active). Moreover, the Potency result in test [3] is “inactive”.
As for `COCC(C)N(C(=O)CCl)c1c(C)csc1C` (stereo unspecified), the activity, negative = cell killing in test [1] (setting [5]) was -13.4%; in test [1] (setting [6]) it was -11.3%; in test [1] (setting [7]) it was -13.3%. Further, the Potency result in test [3] was “inactive”. Moreover, the max response in test [4] was 2.96%.
For the compound `c1csc(C2(N3CCCCC3)CCCCC2)c1`, the figures for the activity, negative = cell killing in test [1] (setting [5]), in test [1] (setting [6]) and in test [1] (setting [7]) were -10.4%, -7.27% and -24.6%, respectively. In addition, the Potency entry in test [3] was “inactive”.
`C=CCN(C1=NCCN1)c1c(Cl)cccc1Cl`: the figures for the activity, negative = cell killing in test [1] (setting [5]), in test [1] (setting [6]) and in test [1] (setting [7]) were -5.59%, -0.731% and -15.8%, respectively. Also, in test [3], the Potency result was “inactive”.
As to `C=CC[C@]1(O)CC[C@H]2[C@@H]3CCC4=CCCC[C@@H]4[C@H]3CC[C@@]21C`, the activity, negative = cell killing in test [1] (setting [7]) was -3.65%. In addition, the Potency in test [1] (tumour line A) was 12.6 µM (active). Also, in test [3], the Potency entry is “inactive”.
